From PubChem BioAssay (Tox21)
Records with an inconclusive call do not appear. Entries that show only a call come without a potency. The source made the active and inactive calls. Unless noted, the call rests on the fitted dose curve; in most records, active means well fitted curve in the direction sought with a large enough effect in the repeat runs; inconclusive means weak or mixed curves; inactive means no such curve, though single readings can be large; an effect the other way counts as inactive or inconclusive.

Legend:
[1] = qHTS assay to identify small molecule antagonists of the glucocorticoid receptor (GR) signaling pathway - cell viability counter screen (AID 720693); further: nearly all actives have a fitted effect of over 55% in size
[2] = qHTS assay for identifying genotoxic compounds that show differential cytotoxicity against isogenic chicken DT40 cell lines with known DNA damage response pathways - wild type cell line (AID 743012); further: nearly all actives have a fitted effect of over 60% in size; further: potency means the concentration at half of the fitted maximal effect
In short: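 Parental DNA repair-proficient DT40 cells, 300 per well, were pre-incubated ~0.5 h at 37 C/5% CO2, pin-dosed with compounds in DMSO, then incubated 40 h. Viability was read as CellTiter-Glo luminescence after 30 min at room temperature.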

[3] = qHTS assay for identifying genotoxic compounds that show differential cytotoxicity against isogenic chicken DT40 cell lines with known DNA damage response pathways - Rev3 mutant cell line (AID 743014); further: nearly all actives have a fitted effect of over 55% in size; further: potency means the concentration at half of the fitted maximal effect
[4] = qHTS assay for identifying genotoxic compounds that show differential cytotoxicity against isogenic chicken DT40 cell lines with known DNA damage response pathways - Rad54/Ku70 mutant cell line (AID 743015); further: nearly all actives have a fitted effect of over 60% in size; further: potency means the concentration at half of the fitted maximal effect
[5] = qHTS assay to identify small molecule antagonists of the androgen receptor (AR) signaling pathway - cell viability counter screen (AID 743033; further: nearly all actives have a fitted effect of over 45% in size; further: potency means the concentration at half of the fitted maximal effect)
[6] = molecular target: Androgen receptor (Homo sapiens) (UniProt P10275); experiment: qHTS assay to identify small molecule antagonists of the androgen receptor (AR) signaling pathway (AID 743035; active means well fitted inhibition curve with a large enough effect in the signal ratio in the repeat runs, not every such curve was filed as active; the % refers to the signal ratio; further: potency means the concentration at half of the fitted maximal effect)
Chain of Androgen receptor (Homo sapiens) (P10275 whole entry, looked up): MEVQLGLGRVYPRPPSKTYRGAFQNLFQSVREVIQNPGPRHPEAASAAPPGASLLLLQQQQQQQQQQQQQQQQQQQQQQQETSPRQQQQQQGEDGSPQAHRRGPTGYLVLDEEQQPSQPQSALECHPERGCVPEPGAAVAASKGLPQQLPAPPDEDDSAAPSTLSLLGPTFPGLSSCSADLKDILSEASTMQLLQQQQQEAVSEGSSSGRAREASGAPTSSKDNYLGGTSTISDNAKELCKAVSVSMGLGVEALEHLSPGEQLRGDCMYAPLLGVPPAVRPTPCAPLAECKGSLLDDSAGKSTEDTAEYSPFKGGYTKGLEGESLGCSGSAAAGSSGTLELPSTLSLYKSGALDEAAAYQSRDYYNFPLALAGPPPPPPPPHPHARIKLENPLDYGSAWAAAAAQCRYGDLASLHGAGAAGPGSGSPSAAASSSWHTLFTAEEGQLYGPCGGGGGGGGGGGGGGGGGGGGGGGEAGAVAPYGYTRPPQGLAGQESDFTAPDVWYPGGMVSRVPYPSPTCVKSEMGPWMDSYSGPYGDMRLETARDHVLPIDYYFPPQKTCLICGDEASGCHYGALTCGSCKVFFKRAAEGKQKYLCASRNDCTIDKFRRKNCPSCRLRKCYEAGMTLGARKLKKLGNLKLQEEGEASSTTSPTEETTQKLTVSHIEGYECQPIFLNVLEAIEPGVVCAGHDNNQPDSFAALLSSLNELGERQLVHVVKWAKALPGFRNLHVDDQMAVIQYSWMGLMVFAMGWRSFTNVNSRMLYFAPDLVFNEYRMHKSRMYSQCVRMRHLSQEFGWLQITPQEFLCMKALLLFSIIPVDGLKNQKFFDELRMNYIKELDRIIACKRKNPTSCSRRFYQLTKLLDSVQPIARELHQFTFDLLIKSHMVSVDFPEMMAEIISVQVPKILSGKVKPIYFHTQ
In short: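 HEK293 cells stably carrying a UAS-driven beta-lactamase reporter (AR-UAS-bla GripTite) were plated for 4 h at 37C, then given compound and the agonist R1881 and incubated 16 h. Reporter activity was read by LiveBLAzer B/G FRET fluorescence after 2 h at room temperature.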

[7] = molecular target: Androgen receptor (Homo sapiens) (UniProt P10275); experiment: qHTS assay to identify small molecule agonists of the androgen receptor (AR) signaling pathway (AID 743036; active means well fitted activation curve with a large enough effect in the signal ratio in the repeat runs, with a control signal flat, not every such curve was filed as active; the % refers to the signal ratio; further: potency means the concentration at half of the fitted maximal effect)
In short: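 Fluorescence from a beta-lactamase FRET substrate served as read-out in AR-UAS-bla GripTite HEK293 cells. Cells were treated with DMSO-dissolved compounds for 16 h at 37C, then with LiveBLAzer B/G substrate for 2 h at room temperature.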

[8] = molecular target: Androgen receptor (Homo sapiens) (UniProt P10275); experiment: qHTS assay to identify small molecule agonists of the androgen receptor (AR) signaling pathway using the MDA cell line (AID 743040; further: nearly all actives have a fitted effect of over 20% in size; further: potency means the concentration at half of the fitted maximal effect)
In short: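 Cells plated, 5 h at 37C/0% CO2; compound or DMSO pinned; 16 h at 37C; ONE-Glo added; luminescence measured after 30 min at room temperature. Reporter line: MDA-kb2 with MMTV-luciferase responsive to AR and GR.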

[9] = molecular target: Androgen receptor (Homo sapiens) (UniProt P10275); experiment: qHTS assay to identify small molecule antagonists of the androgen receptor (AR) signaling pathway using the MDA cell line (AID 743042; further: nearly all actives have a fitted effect of over 55% in size)
In short: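 Antagonist mode: compounds plus R1881 agonist added to MDA-kb2 AR-luc cells, incubated 16 h at 37C. Luciferase reporter luminescence quantified, with multiplexed CellTiter-Fluor readout for cell viability.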

[10] = qHTS assay to identify small molecule antagonists of the thyroid receptor (TR) signaling pathway - cell viability counter screen (AID 743064); further: nearly all actives have a fitted effect of over 50% in size; further: potency means the concentration at half of the fitted maximal effect
In short: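 Fluorescence from CellTiter-Fluor, added after 23.5 h exposure at 37 °C, reported viability of GH3.TRE-Luc cells co-treated with compound and 1 nM T3. Measured in the same wells as the luciferase TR readout.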

[11] = qHTS assay to identify small molecule antagonists of the thyroid receptor (TR) signaling pathway (AID 743065); further: nearly all actives have a fitted effect of over 55% in size; further: potency means the concentration at half of the fitted maximal effect
In short: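 Antagonism measured as loss of luciferase signal in GH3 cells stably carrying a TRE-luciferase reporter, co-treated with compound and T3 (1 nM final) for 23.5 h at 37 C. Viability was read in the same well by CellTiter-Fluor.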

[12] = test system: thyroid hormone receptor (rat, GH3 cells); experiment: qHTS assay to identify small molecule agonists of the thyroid receptor (TR) signaling pathway (AID 743066; calls by dose curve)
[13] = molecular target: Estrogen receptor (Homo sapiens) (UniProt P03372); experiment: qHTS assay to identify small molecule antagonists of the estrogen receptor alpha (ER-alpha) signaling pathway (AID 743069; active means well fitted curve in the direction sought with a large enough effect in the signal ratio in the repeat runs, not every such curve was filed as active; the % refers to the signal ratio; further: potency means the concentration at half of the fitted maximal effect)
Chain of Estrogen receptor (Homo sapiens) (P03372 whole entry, looked up): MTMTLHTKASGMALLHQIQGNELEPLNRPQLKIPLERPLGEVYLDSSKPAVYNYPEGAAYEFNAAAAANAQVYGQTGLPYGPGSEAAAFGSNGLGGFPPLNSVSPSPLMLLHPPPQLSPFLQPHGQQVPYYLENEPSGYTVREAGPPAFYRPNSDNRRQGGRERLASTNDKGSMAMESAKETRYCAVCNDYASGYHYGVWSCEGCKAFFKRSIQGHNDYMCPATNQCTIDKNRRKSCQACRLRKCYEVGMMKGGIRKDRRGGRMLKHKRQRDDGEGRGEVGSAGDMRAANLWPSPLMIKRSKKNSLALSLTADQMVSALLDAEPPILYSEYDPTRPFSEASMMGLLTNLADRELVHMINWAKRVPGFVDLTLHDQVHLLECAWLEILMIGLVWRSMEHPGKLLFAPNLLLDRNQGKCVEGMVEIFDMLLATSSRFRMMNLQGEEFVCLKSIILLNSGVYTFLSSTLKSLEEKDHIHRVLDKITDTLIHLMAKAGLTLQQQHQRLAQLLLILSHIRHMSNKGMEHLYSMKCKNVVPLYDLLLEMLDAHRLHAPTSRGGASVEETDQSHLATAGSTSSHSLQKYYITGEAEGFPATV
In short: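 ER-alpha-UAS-bla GripTite HEK293 line; 2% charcoal-stripped FBS overnight; plated, 4 hr 37C/5% CO2; cpd in DMSO + 17beta-estradiol, 18 hr 37C; LiveBLAzer B/G FRET substrate 2 hr RT; fluorescence intensity.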

[14] = qHTS assay to identify small molecule antagonists of the estrogen receptor alpha (ER-alpha) signaling pathway - cell viability counter screen (AID 743074; calls by dose curve;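 further: HEK293 cells carrying ER-alpha-UAS-bla reporter stimulated with 17beta-estradiol; nearly all actives have a fitted effect of over 45% in size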)
[15] = molecular target: Estrogen receptor (Homo sapiens) (UniProt P03372); experiment: qHTS assay to identify small molecule agonists of the estrogen receptor alpha (ER-alpha) signaling pathway (AID 743075; calls by dose curve)
[16] = molecular target: Estrogen receptor (Homo sapiens) (UniProt P03372); experiment: qHTS assay to identify small molecule agonists of the estrogen receptor alpha (ER-alpha) signaling pathway using the BG1 cell line (AID 743079); settings: BG1Luc4E2 cells, ERE-luciferase agonist, 22 h; activation: at 70.3 µM (top of the series); further: nearly all actives have a fitted effect of over 20% in size; further: potency means the concentration at half of the fitted maximal effect
[17] = qHTS assay to identify small molecule antagonists of the estrogen receptor alpha (ER-alpha) signaling pathway using the BG1 cell line (AID 743080; calls by dose curve;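 further: BG1 cells stimulated with 17beta-estradiol alongside compound; nearly all actives have a fitted effect of over 25% in size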)
In short: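 Readout is ONE-Glo luminescence, taken 30 min at room temperature after reagent addition, preceded by a CellTiter-Fluor viability read; BG1-Luc-4E2 cells had received compound and 17beta-estradiol for 21.5 h at 37 C.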

[18] = qHTS assay to identify small molecule antagonists of the estrogen receptor alpha (ER-alpha) signaling pathway using the BG1 cell line - cell viability counter screen (AID 743081);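 further: compound given together with 17beta-estradiol as the ER stimulus; nearly all actives have a fitted effect of over 45% in size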
[19] = molecular target: Aromatase (Homo sapiens) (UniProt P11511); experiment: qHTS assay to identify aromatase inhibitors (AID 743083); further: nearly all actives have a fitted effect of over 55% in size
Chain of Aromatase (Homo sapiens) (P11511 whole entry, looked up): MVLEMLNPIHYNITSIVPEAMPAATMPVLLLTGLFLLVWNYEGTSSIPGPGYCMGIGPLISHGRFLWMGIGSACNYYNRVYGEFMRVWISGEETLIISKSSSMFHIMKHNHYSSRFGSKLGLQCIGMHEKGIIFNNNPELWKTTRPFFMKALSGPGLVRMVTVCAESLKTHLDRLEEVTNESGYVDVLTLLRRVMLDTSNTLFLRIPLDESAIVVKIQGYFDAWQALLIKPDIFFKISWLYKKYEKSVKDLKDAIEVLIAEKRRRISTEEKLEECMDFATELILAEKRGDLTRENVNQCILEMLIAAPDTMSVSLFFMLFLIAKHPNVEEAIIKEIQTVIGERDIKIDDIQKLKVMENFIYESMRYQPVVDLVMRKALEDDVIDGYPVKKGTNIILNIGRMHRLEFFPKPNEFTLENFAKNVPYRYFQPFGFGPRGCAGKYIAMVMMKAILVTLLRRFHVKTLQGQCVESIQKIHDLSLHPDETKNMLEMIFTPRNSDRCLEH

[20] = qHTS assay to identify small molecule antagonists of the androgen receptor (AR) signaling pathway using the MDA cell line - cell viability counter screen (AID 743041; further: nearly all actives have a fitted effect of over 45% in size)
In short: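 Cells were plated at 3,000 per well and left 5 h. Compounds in DMSO were then pinned in, followed by R1881. After 16 h at 37C, CellTiter-Fluor fluorescence gave viability.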

## CC(=O)O[C@H]1C[C@@]2(C)[C@@H](C[C@@H](O)[C@H]3[C@@]4(C)CC[C@@H](O)[C@@H](C)[C@@H]4CC[C@@]32C)/C1=C(\CCC=C(C)C)C(=O)O
[1]
  Potency: inactive
[2]
  Potency: inactive
[3]
  Potency: inactive
[4]
  Potency: inactive
[5]
  Potency: inactive
[6]
  Potency: inactive
[7]
  Potency: inactive
[8]
  Potency: inactive
[9]
  Potency: inactive
[10]
  Potency: inactive
[11]
  Potency: inactive
[12]
  Potency: inactive
[13]
  Potency: inactive
[14]
  Potency: inactive
[15]
  Potency: inactive
[16]
  Potency: inactive
[17]
  Potency: inactive
[18]
  Potency: inactive
[19]
  Potency: inactive

## O=C[C@H](O)[C@@H](O)[C@H](O[C@H]1O[C@H](CO)[C@@H](O[C@H]2O[C@H](CO)[C@@H](O)[C@H](O)[C@H]2O)[C@H](O)[C@H]1O)[C@H](O)CO
[1]
  Potency: inactive
[2]
  Potency: inactive
[3]
  Potency: inactive
[4]
  Potency: inactive
[5]
  Potency: inactive
[6]
  Potency: inactive
[7]
  Potency: 7.56 µM (active)
[8]
  Potency: 1.68 µM (active)
[20]
  Potency: inactive
[9]
  Potency: inactive
[10]
  Potency: inactive
[11]
  Potency: inactive
[12]
  Potency: inactive
[13]
  Potency: inactive
[15]
  Potency: inactive
[16]
  Potency: 26.6 µM (active)
[17]
  Potency: inactive
[18]
  Potency: inactive
[19]
  Potency: inactive

## CC(CN(C)C)CN1c2ccccc2S(=O)(=O)c2ccccc21 (stereo not drawn)
[1]
  Potency: inactive
[2]
  Potency: inactive
[3]
  Potency: inactive
[4]
  Potency: inactive
[5]
  Potency: inactive
[6]
  Potency: inactive
[7]
  Potency: inactive
[8]
  Potency: inactive
[20]
  Potency: inactive
[9]
  Potency: inactive
[12]
  Potency: inactive
[13]
  Potency: inactive
[14]
  Potency: inactive
[15]
  Potency: inactive
[16]
  Potency: inactive
[17]
  Potency: inactive
[19]
  Potency: inactive

## NCCCC[C@H](N)C(=O)O
[1]
  Potency: inactive
[2]
  Potency: inactive
[3]
  Potency: inactive
[4]
  Potency: inactive
[5]
  Potency: inactive
[6]
  Potency: inactive
[7]
  Potency: inactive
[8]
  Potency: inactive
[20]
  Potency: inactive
[9]
  Potency: inactive
[10]
  Potency: inactive
[14]
  Potency: inactive
[15]
  Potency: inactive
[16]
  Potency: inactive
[17]
  Potency: inactive
[18]
  Potency: inactive
[19]
  Potency: inactive

## COC(=O)C1=C(C)NC(C)=C(C(=O)O[C@H]2CCN(Cc3ccccc3)C2)[C@H]1c1cccc([N+](=O)[O-])c1
[1]
  Potency: inactive
[2]
  Potency: 10.6 µM (active)
[3]
  Potency: 18.8 µM (active)
[4]
  Potency: 13.3 µM (active)
[5]
  Potency: inactive
[6]
  Potency: 26.8 µM (active)
[7]
  Potency: inactive
[8]
  Potency: inactive
[10]
  Potency: 13.3 µM (active)
[11]
  Potency: 18.8 µM (active)
[13]
  Potency: 26.8 µM [inhibitor] (active)
[14]
  Potency: inactive
[15]
  Potency: inactive
[16]
  Potency: inactive
[17]
  Potency: inactive
[19]
  Potency: inactive

## CCC(Cc1c(I)cc(I)c(O)c1I)C(=O)O (stereo not drawn)
[1]
  Potency: inactive
[2]
  Potency: inactive
[3]
  Potency: inactive
[4]
  Potency: inactive
[5]
  Potency: inactive
[6]
  Potency: inactive
[7]
  Potency: inactive
[8]
  Potency: inactive
[20]
  Potency: inactive
[9]
  Potency: inactive
[11]
  Potency: inactive
[12]
  Potency: inactive
[13]
  Potency: inactive
[14]
  Potency: inactive
[17]
  Potency: inactive
[18]
  Potency: inactive
[19]
  Potency: inactive

## C#CCC(Cc1cnc2nc(N)nc(N)c2n1)c1ccc(C(=O)N[C@@H](CCC(=O)O)C(=O)O)cc1 (stereo partly drawn)
[1]
  Potency: inactive
[2]
  Potency: 0.0106 µM (active)
[3]
  Potency: 0.0168 µM (active)
[4]
  Potency: 0.0237 µM (active)
[5]
  Potency: 0.169 µM (active)
[6]
  Potency: inactive
[8]
  Potency: inactive
[20]
  Potency: inactive
[9]
  Potency: inactive
[11]
  Potency: 0.75 µM (active)
[12]
  Potency: inactive
[15]
  Potency: inactive
[16]
  Potency: inactive
[18]
  Potency: inactive
[19]
  Potency: inactive

## CS(=O)(=O)OCC(O)C(O)COS(C)(=O)=O (stereo not drawn)
[1]
  Potency: inactive
[2]
  Potency: 8.41 µM (active)
[3]
  Potency: 1.33 µM (active)
[4]
  Potency: 23.7 µM (active)
[5]
  Potency: inactive
[6]
  Potency: inactive
[7]
  Potency: inactive
[8]
  Potency: inactive
[20]
  Potency: inactive
[9]
  Potency: inactive
[11]
  Potency: inactive
[12]
  Potency: inactive
[14]
  Potency: inactive
[15]
  Potency: inactive
[16]
  Potency: inactive
[17]
  Potency: inactive
[18]
  Potency: inactive
[19]
  Potency: inactive

## CC(C)CCCC(C)NC(C)C (stereo not drawn)
[1]
  Potency: inactive
[2]
  Potency: inactive
[3]
  Potency: inactive
[4]
  Potency: inactive
[5]
  Potency: inactive
[6]
  Potency: inactive
[7]
  Potency: inactive
[8]
  Potency: inactive
[20]
  Potency: inactive
[9]
  Potency: inactive
[10]
  Potency: inactive
[11]
  Potency: inactive
[12]
  Potency: inactive
[13]
  Potency: inactive
[14]
  Potency: inactive
[15]
  Potency: inactive
[16]
  Potency: inactive
[17]
  Potency: inactive
[18]
  Potency: inactive
[19]
  Potency: inactive

## CCCOc1cc(N)ccc1C(=O)OCCN(CC)CC
[1]
  Potency: inactive
[2]
  Potency: inactive
[3]
  Potency: inactive
[4]
  Potency: inactive
[5]
  Potency: inactive
[6]
  Potency: inactive
[7]
  Potency: inactive
[8]
  Potency: inactive
[20]
  Potency: inactive
[9]
  Potency: inactive
[10]
  Potency: inactive
[11]
  Potency: inactive
[12]
  Potency: inactive
[13]
  Potency: inactive
[14]
  Potency: inactive
[15]
  Potency: inactive
[16]
  Potency: inactive
[17]
  Potency: inactive
[19]
  Potency: inactive

## COc1cc2c(cc1OC)[C@@H](c1ccccc1)CN(C)CC2
[1]
  Potency: inactive
[2]
  Potency: 23.7 µM (active)
[3]
  Potency: inactive
[4]
  Potency: inactive
[5]
  Potency: inactive
[6]
  Potency: inactive
[7]
  Potency: inactive
[8]
  Potency: inactive
[20]
  Potency: inactive
[9]
  Potency: inactive
[10]
  Potency: inactive
[12]
  Potency: inactive
[14]
  Potency: inactive
[15]
  Potency: inactive
[16]
  Potency: inactive
[17]
  Potency: inactive
[18]
  Potency: inactive

## OCC(O)COc1ccc(Cl)cc1 (stereo not drawn)
[1]
  Potency: inactive
[2]
  Potency: inactive
[3]
  Potency: inactive
[4]
  Potency: inactive
[5]
  Potency: inactive
[6]
  Potency: inactive
[7]
  Potency: inactive
[8]
  Potency: inactive
[20]
  Potency: inactive
[9]
  Potency: inactive
[10]
  Potency: inactive
[11]
  Potency: inactive
[12]
  Potency: inactive
[13]
  Potency: inactive
[15]
  Potency: inactive
[16]
  Potency: inactive
[17]
  Potency: inactive
[18]
  Potency: inactive
[19]
  Potency: inactive
